Results on 15 molecules are retold here after PubChem BioAssay AID2599 (Sanford-Burnham Center for Chemical Genomics, 2010).

The whole screen tested about 330,000 compounds, of which about 5,800 (1.8%) were called active. The sample holds actives, similar compounds and a random draw of the others, so the mix is not that of the screen. A number with no mark means an inactive call.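 How the source made its calls: active means inhibition above about 50% at the single tested dose (limit read from the data); inactive means the rest.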

The target in the test is Sentrin-specific protease 6 (Homo sapiens) (UniProt Q9GZR1). Nature of the test: inhibition of human SENP6 catalytic domain – biochemical, luminescence, uHTS, primary screen (AID 2599).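 Further: plate controls were DMSO wells with enzyme for no effect and DMSO wells lacking enzyme for full effect.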 The conditions noted are these: Recombinant SENP6 catalytic domain, aminoluciferin luminescence; at 10 µM; stronger effect = higher value.
Chain of Sentrin-specific protease 6 (Homo sapiens) (Q9GZR1 628-1112 limits assumed): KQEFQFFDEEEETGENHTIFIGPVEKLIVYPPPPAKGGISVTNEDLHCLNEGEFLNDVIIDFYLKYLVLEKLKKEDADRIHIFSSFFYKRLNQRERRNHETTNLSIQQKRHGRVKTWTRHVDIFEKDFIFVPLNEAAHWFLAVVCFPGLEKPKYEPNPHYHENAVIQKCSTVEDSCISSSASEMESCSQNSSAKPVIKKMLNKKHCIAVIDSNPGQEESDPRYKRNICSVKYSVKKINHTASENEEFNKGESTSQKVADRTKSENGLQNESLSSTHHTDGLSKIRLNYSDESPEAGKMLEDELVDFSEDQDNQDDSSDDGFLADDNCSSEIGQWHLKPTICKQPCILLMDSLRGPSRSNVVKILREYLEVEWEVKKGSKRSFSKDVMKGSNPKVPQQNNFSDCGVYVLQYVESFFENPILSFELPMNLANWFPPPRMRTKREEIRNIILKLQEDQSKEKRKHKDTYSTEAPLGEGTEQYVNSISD
Take `O=[N+]([O-])c1cnc2ccc3ccccc3c2c1`: the inhibition (commonly the drop in the measured response relative to a control, in per cent) is -4.31%.
For the molecule `O=C(Nc1cccc2ccccc12)N1CCC2(CC1)OCCO2`, the inhibition is 63.7% (active).
To `CCOC(=O)c1c(N)n(CCN2CCOCC2)c2nc3ccccc3nc12` belongs -28.7%.
To `C/C(CCc1c[nH]c2ccccc12)=N\O` belongs -0.527%.
To `COc1ccc(NC(=O)N2CCC3(CC2)OCCO3)c(OC)c1` belongs -19.7%; to `CC(=O)N1CN2CN(C(C)=O)CC(C(=O)c3ccc(Br)cc3)(C2)C1`, -9.66%.
`Cc1cc2ccccn2c1C(C[N+](=O)[O-])c1c(F)cccc1Cl` (stereo not given): the inhibition was -24.7%.
With `COc1cc(Cn2c(N)c(C(=O)NCc3ccco3)c3nc4ccccc4nc32)cc(OC)c1OC` the figure was 83.6% (active); with `O=c1[nH]c(=O)n(-c2ccc(F)cc2)c(O)c1C=NCCN1CCCCC1`, -0.13%; with `CC[N+](CC)(CC)CCCCCCCCCC[N+](CC)(CC)CC`, -14.6%.
Regarding `C/C(=N/O)c1ccc2ccc3ccccc3c2c1`, the inhibition is 53.8% (active).
With `O=C(NC(=S)N1C[C@H]2C[C@H](C1)c1cccc(=O)n1C2)c1ccc(F)cc1` the figure was 0.817%; with `O=C(c1cc(-c2ccncc2)nc2ccccc12)N1CCC2(CC1)OCCO2`, 5.91%.
Turning to `CCOC(=O)c1c(N)n(Cc2ccccc2)c2nc3ccccc3nc12`, the inhibition was 29.7%.
With `CCCCCCCCCCCCn1ccc(=N)cc1` the figure was -35.7%.
